# HCMV antiviral: qHTS Assay for inhibitors of the human cytomegalovirus (HCMV); activity change, negative = inhibition, % at 57.5 µM; actives 4.5% (n = 410,000); HFF cells, HCMV-luciferase reporter, 72 h; hits give low values; AID 1259415, 2018; in the data active means activity change below about -60%; inconclusive means no clear call, values can overlap the other calls; inactive means above about -39%; further: on the % scale 0 is the no-effect control and ±100 the full control effect
#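 Inhibition of viral replication was scored as loss of reporter luminescence in HFFs infected with HCMV-luciferase (MOI 1 PFU/cell) for 72 h; compounds tested at 2 doses, normalized to buffer and Salinomycin controls.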
# HCV inhibitor: qHTS Assay for Inhibitors of Hepatitis C Virus (HCV); Huh7.5.1 HCVcc-Cre infection, luciferase reporter, 44 h; Potency, µM (top dose mostly 41.8 µM), without a hit: at the highest dose activity change, negative = inhibition, hits mostly inhibitors; actives 3.4% (n = 340,000); active means well fitted inhibition curve with a large enough effect; inconclusive means small, poorly fitted or top-dose-only effect, or another doubt; inactive means no such curve, though single readings can be large or run the other way; further: potency means the concentration at half of the fitted maximal effect; on the % scale 0 is the no-effect control and ±100 the full control effect
#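 Whole-lifecycle infectious HCVcc-Cre system; cells 1,000/well, compound then virus (~0.5 moi) added 4 h after plating, 44 h culture. Luciferase read 15 sec following 15 min substrate incubation, room temp.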
# SARS PLP yeast: qHTS of Yeast-based Assay for SARS-CoV PLP; actives 0.19% (n = 330,000); S. cerevisiae expressing SARS-CoV PLpro, growth rescue; AID 485353, 2010; Potency, µM (titrated, usually from 32.9 µM), inactives show at the highest dose activity, positive = growth rescue, actives largely listed as activators; calls by dose curve; further: potency means the concentration at half of the fitted maximal effect; 0% is about no effect; nearly all actives have a fitted effect of over 55% in size
# LASV entry inh: qHTS for Inhibitors of binding or entry into cells for Lassa Virus | Lassa virus pseudotype entry inhibition, cell reporter | Potency, µM (highest dose often 37.9 µM), for inactives: top-dose activity change, negative = inhibition, actives largely listed as inhibitors | actives 1.2% (n = 300,000); calls by dose curve; tested in HEK293 cells; further: potency means the concentration at half of the fitted maximal effect; on the % scale 0 is the no-effect control and ±100 the full control effect; nearly all actives have a fitted effect of over 50% in size
# MARV entry inh: qHTS for inhibitors of binding or entry into cells for Marburg Virus. AID 540276, 2011. Marburg virus pseudotyped entry inhibition, cell reporter. actives 1.8% (n = 300,000). Potency, µM (doses to about 37.8 µM), without a hit: at the top dose activity change, negative = inhibition, actives largely listed as inhibitors; calls by dose curve; tested in HEK293 cells; further: potency means the concentration at half of the fitted maximal effect; on the % scale 0 is the no-effect control and ±100 the full control effect
# FMDV antiviral: High Throughput Screening for Foot and Mouth Disease Virus Antivirals | AID 1159524, 2015 | FMDV antiviral cell-based qHTS | Potency, µM (top dose mostly 57.9 µM), without a hit: at the highest dose activity change, negative = inhibition, usual class: inhibitors | actives 1.2% (n = 410,000); calls by dose curve; tested in HEK293T cells; further: read-out not given here; potency means the concentration at half of the fitted maximal effect; on the % scale 0 is the no-effect control and ±100 the full control effect; nearly all actives have a fitted effect of over 45% in size
# Active calls of the source: *; ? = inconclusive; / = no result shown; + = active, no number; ! = a repeat was not active; [ ] = another dose, or the depositor's remark. The list is not random: actives were taken first. Their share in the collection is about 8%.
SMILES,HCMV antiviral,HCV inhibitor,SARS PLP yeast,LASV entry inh,MARV entry inh,FMDV antiviral
COc1ccc(Nc2nnc(SCC(=O)/C=C3/N(C)c4ccccc4C3(C)C)s2)cc1,-74*,?,-36%,14µM*,?,20µM*
COc1ccc(N=C2SC(CC(=O)Nc3ccc(F)cc3)C(=O)N2Cc2ccco2)cc1 (stereo unspecified),-27,-2%,-2%,?,-8%,-26%
CN(C)S(=O)(=O)c1ccc(C(=O)Nc2nnc(-c3cccs3)o2)cc1,?,?,-1%,/,/,32%
O=C(OC1CNC(C#Cc2cc3ncnc(Nc4ccc5c(cnn5Cc5ccccc5)c4)c3s2)C1)N1CCOCC1 (stereo unspecified),/,/,/,1.3µM*,/,/
O=C(CCS(=O)(=O)c1ccc(Br)cc1)N1CCN(c2ccc(Cl)cc2)CC1,-79*,-10%,4%,14%,?,?
Cc1ccc(S(=O)(=O)N2CCCc3cc(NC(=O)c4cccc(Cl)c4)ccc32)cc1,-4,/,/,-7%[46.1 µM],/,3%
Cc1cc(C)nc(NS(=O)(=O)c2ccc(N)cc2)n1,-66*,-7%[8.37 µM],1%,7%,13%,31%
CCOC(=O)c1cccc(NC(=O)N2CC(CC)Sc3ccccc32)c1 (stereo unspecified),?,/,/,?,/,-7%
COc1ccc(CN2CCOc3ccc(CN4CCC(O)CC4)cc3C2)c(OC)c1OC,/,/,/,/,/,-6%
c1ccc2c(-c3csc(-c4ccncc4)n3)c[nH]c2c1,0,?,-6%,/,/,26%
CC(C)OC(=O)c1cccnc1SCC(=O)Nc1ccc(C(F)(F)F)cc1Cl,84,/,/,26%[46.1 µM],/,8%
Cc1ccc(S(=O)(=O)Cn2nnnc2CN2CCCC3(CCCCC3)C2)cc1,-68*,3%,-14%,?,?,/
Cc1cc(N2CCN(C)CC2)nc2ccc(NC(=S)N3CCN(c4ccc(Cl)cc4)CC3)cc12,?,?,-3%,2%,-24%[46.1 µM],6%
O=C(Nc1cccc(OC(F)(F)F)c1)c1cnc(N2CCN(Cc3cccc(C(F)(F)F)c3)C2=O)o1,-10,/,/,/,/,/
O=C(CSc1nc2ccccc2c(=O)n1-c1ccccc1)N1CCc2ccccc2C1,-94*,13µM*,-24%,10µM*,?,?
CS(=O)(=O)N1CCC(n2c(C(F)(F)F)nc3cccnc32)CC1,-4,/,/,10%[46.1 µM],/,-11%
C=CCn1c(=O)n([C@@H]2O[C@H](CO)[C@@H](O)[C@H]2O)c2nc(N)[nH]c(=O)c21,/,/,/,/,/,-5%
COC(=O)N/N=C/c1ccc(OS(=O)(=O)c2ccc(C)cc2)c(OC)c1,-35,0%,-2%,7.9µM*,6%[46.1 µM],-4%
COc1ccc(-c2csc(NC(=O)CS(=O)(=O)c3ccccc3)n2)cc1OC,-38,/,/,/,/,?
COc1cccc(CNC(=O)c2c(OC)cc(=O)n3c2CCN(C(=O)c2csc(C)n2)CC3)c1,/,/,/,/,/,20%
Cn1c(CCN2CCN(c3ccccn3)CC2)nc2cc(NS(=O)(=O)c3ccccc3)ccc21,+,10µM*,8%,/,/,?
COc1cc(CC(=O)OCC(=O)c2ccc3c(c2)OCCO3)cc(OC)c1OC,-71*,?,3%,?,?,-12%
Oc1c(C(c2ccccn2)N2CCCCC2)cc(Cl)c2cccnc12 (stereo unspecified),44,10µM*,-25%,/,/,-28%
CCN(c1ccccc1)S(=O)(=O)c1ccc(C(=O)NC2CCN(Cc3ccccc3)CC2)cc1,/,?,-15%,?,0.71µM*,?
CCOc1ccccc1NC(=O)CSc1nc2cc(OC)c(OC)cc2c2nc(CCn3c(C)nc4ccccc43)nn12,-93*,/,/,17%[46.1 µM],10%[46.1 µM],-12%
SMILES,HCMV antiviral,HCV inhibitor,SARS PLP yeast,LASV entry inh,MARV entry inh,FMDV antiviral
COc1ccc(N(CC(=O)Nc2ccc(OC)c(OC)c2)S(=O)(=O)c2ccccc2)cc1Cl,59,13µM*,-2%,/,/,-18%
CCS(=O)(=O)N1Cc2ccccc2CC1C(=O)Nc1ncc(C)s1 (stereo unspecified),23,0%,1%,18%,3%,69%
COc1cccc(C(=O)NC2CCCc3ccccc32)c1 (stereo unspecified),26,-6%,-7%,17%,-5%,32%
Cc1cc(NC(=O)Cn2nnc3sc4c(c3c2=O)CCC(C(C)(C)C)C4)no1 (stereo unspecified),?,11µM*,-17%,-2%,-16%,-14%
CCOC1=C2CN(S(=O)(=O)c3ccc(C)cc3)[C@H](c3ccccc3)C[C@@H]2N(S(C)(=O)=O)[C@H](c2ccccc2)C1,-36,/,/,/,/,-5%
Cc1ccc(-n2nnc(-c3nsc(NC(=O)c4ccc(C)c(C)c4)n3)c2C)cc1,0,/,/,?,/,-7%
CN=c1nc(-c2ccccc2)n(-c2ccccc2)s1,-24,-13%,/,23µM*,14µM*!,0%
CN1CCN(c2ccc(NC(=O)c3cccc(OCc4ccccc4)c3)cc2)CC1,92,25µM*,-5%,-17%,22µM*,7%
CCOc1ccc(/C=C/c2c([N+](=O)[O-])c(=O)n(C)c(=O)n2C)cc1,-75*,10%,-1%,?,?,-29%
Cc1ccccc1NC(=O)C1CCN(S(=O)(=O)c2ccccc2)CC1,-78*,/,/,-16%[46.1 µM],/,-10%
O=c1[nH]c(=O)n([C@H]2C[C@H](O)[C@@H](CO)O2)cc1/C=C/Br,/,/,/,/,-39%,/
COc1cc(CN2CCCC(C)C2)ccc1OCc1ccccc1 (stereo unspecified),-20,-11%,4%,23%,?,12%
O=C(CCc1nnc2n(Cc3ccc(Cl)cc3)c(=O)c3ccccc3n12)NCCN1CCCC1,-14,3.5µM*,0%,?,10µM*,5%
CC(C)CCSc1nc2c(c(=O)n(C)c(=O)n2C)n1Cc1ccccc1Cl,32,/,/,?,?,28%
CC1(C(=O)NC2CCN(Cc3ccccc3)CC2)CCN1Cc1ccc2ccccc2c1 (stereo unspecified),-67*,/,/,/,/,?
COC[C@H]1O[C@@H]2O[C@@H]1[C@@H](C=Cc1ccccc1)C[C@H]2C,/,/,/,/,5%[14.2 µM],/
CC(=NNC(=S)SCc1ccccc1)c1ccccn1,-97*,0.32µM*,/,1.6µM*,0.89µM*,?
